Bioassay records as filed in PubChem BioAssay.
An excerpt weighted towards active compounds, which were near 1.6% of everything screened.
S1P4 agonist = agonists of human S1P4 receptor. 0.35% of 220,000 active. activation, % at 4.98 µM. O95977. S1P4-expressing cell line, agonist reporter assay; in the data active means activation above about 11%
S1P4 antagonist = human S1P4 receptor antagonism; 0.26% of 220,000 active; AID 1510; S1P4-expressing cells, antagonist mode, reporter read-out; inhibition, % at 4.98 µM; in the data active means inhibition above about 29%
S1P3 antag = S1P3 (human) receptor antagonism; 0.27% of 170,000 active; inhibition, % at 4.98 µM; CHO S1P3 NFAT-BLA reporter, FRET fluorescence, antagonist mode;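 active means inhibition above the plate cutoff, the mean inhibition of test wells on that plate plus 3 SD, cut at about 28% in these data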;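 further: cells challenged with S1P at its EC80 of 0.8 µM; blue over green emission ratio from cleaved BLA substrate after 4 h stimulation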
Target sequence (Q99500 whole entry, looked up): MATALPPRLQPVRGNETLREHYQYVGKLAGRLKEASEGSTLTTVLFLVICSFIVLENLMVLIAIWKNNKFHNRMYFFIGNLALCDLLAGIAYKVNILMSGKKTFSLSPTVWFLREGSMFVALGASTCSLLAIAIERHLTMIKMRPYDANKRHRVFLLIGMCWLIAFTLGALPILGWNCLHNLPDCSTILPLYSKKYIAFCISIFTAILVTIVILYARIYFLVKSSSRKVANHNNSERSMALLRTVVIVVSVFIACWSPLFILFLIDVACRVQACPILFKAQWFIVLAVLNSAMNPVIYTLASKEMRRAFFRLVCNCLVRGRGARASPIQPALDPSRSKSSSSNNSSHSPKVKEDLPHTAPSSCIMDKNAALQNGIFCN
p97 inhibitor = human p97 ATPase inhibition | P55072 | recombinant p97 ATPase, Kinase-Glo ATP luminescence, 3 h | AID 1481 | inhibition, % at 8 µM | 0.42% of 220,000 active; in the data active means inhibition above about 15%
Arbovirus inh = blocks arbovirus infection; arbovirus infection cell-based antiviral screen; inhibition, % at 10 µM; 0.37% of 200,000 active; in the data active means inhibition above about 30%
DTT redox prof = compounds producing H2O2 with reducing agent – biochemical, NIH compound library profiling, artefact control for MLSCN library redox annotation, primary screen; DTT-dependent redox cycling H2O2, phenol red/HRP absorbance; 100% = 100 µM peroxide control, 0% = buffer; activation, % at 10 µM; 0.03% of 200,000 active;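 active means activation of at least 50% relative to the plate's high and low controls in the primary single-dose screen; inactive means activation below 50%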;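 further: compound incubated with DTT at 0.8 mM final as the reducing agent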
S1P4 ag conf = human S1P4 agonism, confirmation | AID 1523 | 7% of 740 active | shares compounds with S1P4 agonist | activation, % at 4.98 µM | S1P4 agonist cell-based reporter assay; in the data active means activation above about 12%
S1P1 agonist = human S1P1 agonism as S1P4 agonist counter-screen. shares compounds with S1P4 agonist. S1P1 agonist cell-based assay, activation. activation, % at 4.98 µM. 4% of 740 active. AID 1563; in the data active means activation above about 21%
S1P4 antag conf = human S1P4 antagonism, confirmation | shares compounds with S1P4 antagonist | S1P4-expressing cell line, antagonist mode, reporter read-out | inhibition, % at 4.98 µM | 71% of 520 active | AID 1524; in the data active means inhibition above about 30%
S1P1 antag = blocks human S1P1, counter-screen for S1P4 antagonists; shares compounds with S1P4 antagonist; 37% of 520 active; inhibition, % at 4.98 µM; cell-based S1P1 antagonist counterscreen, inhibition; in the data active means inhibition above about 40%;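 further: receptor stimulated with S1P near its EC80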
A number is an active result; n = inactive; x = no result given.

SMILES	S1P4 agonist	S1P4 antagonist	S1P3 antag	p97 inhibitor	Arbovirus inh	DTT redox prof	S1P4 antag conf	S1P1 antag	others
CN(C=O)CP(=O)(O)CN(C)C=O	n	n	n	n	n	n	x	x
CNc1cc(Cl)c2nonc2c1[N+](=O)[O-]	n	74.3	n	n	n	n	113.6	n
Cc1nn(Cc2ccccc2Cl)c(Cl)c1C(=O)OCC(=O)NCc1ccco1	n	n	n	n	n	n	x	x
Cc1ccc2c(c1)N(N=O)CCC2	n	n	n	n	n	n	x	x
N[C@@H](Cc1c[nH]c2ccccc12)c1nnc(SCc2ccccc2F)o1	n	n	n	n	n	n	x	x
CN1CCN(c2ccc(S(C)(=O)=O)cc2[N+](=O)[O-])CC1	n	n	n	n	n	n	x	x
CCNC(=O)NC(=O)C(C)OC(=O)c1c(C)nn(Cc2ccccc2)c1Cl (stereo not given)	30.9	n	n	n	n	n	x	x	S1P4 ag conf=52.7;S1P1 agonist=n
CCNC(=O)[C@H]1O[C@@H](n2cnc3c(N)ncnc32)[C@H](O)[C@@H]1O	n	n	n	n	n	x	x	x
O=C(Cn1ncc2c3ccccc3n(Cc3ccc(F)cc3)c2c1=O)N1CCC2(CC1)OCCO2	n	n	n	n	n	n	x	x
Cc1ccc(O)c(C(=O)c2cc(C(=O)NCCC(C)C)c(=O)n(CCC(C)C)c2)c1	15.2	n	n	n	n	n	x	x	S1P4 ag conf=n;S1P1 agonist=n
CCNC(=O)NC(=O)C(C)OC(=O)c1c(C)nn(Cc2ccccc2Cl)c1Cl (stereo not given)	30.8	n	n	n	n	n	x	x	S1P4 ag conf=43.5;S1P1 agonist=n
CCC(C)n1c(C)cc(C(N)=O)c1C (stereo not given)	n	n	n	n	n	n	x	x
C=C1C[C@@H]2[C@H](CC[C@]3(C)C(=O)CC[C@@H]23)[C@@]2(C)C=CC(=O)C=C12	n	n	n	n	n	x	x	x
CN1CCN(c2ccc([N+](=O)[O-])c3no[n+]([O-])c23)CC1	n	48.6	n	n	x	x	76.3	n
COc1ccc(-c2n(-c3ccccn3)c3ccccc3[n+]2-c2ccccn2)cc1	n	33.0	n	n	x	x	n	n
C=Cn1ccnc1P(=S)(c1ccn(C)c1)c1nccn1C=C	n	n	x	n	n	n	x	x
CC1CCC/C=C/C2CC(O)CC2C(O)/C=C/C(=O)O1 (stereo not given)	n	47.2	x	n	n	n	83.1	n
C=C1[C@@H](C)[C@H]2[C@H](Cc3ccccc3)NC(=O)[C@]23OC(=O)/C=C/[C@H](O)CCC[C@@H](C)C/C=C/[C@H]3[C@@H]1O	n	44.0	n	n	n	x	51.4	42.9
CCOC(=O)c1c(-n2c(C)cc(/C=C3\C(=O)NC(=O)N(C)C3=O)c2C)sc2c1CCCC2	12.9	n	x	n	n	n	x	x	S1P4 ag conf=24.3;S1P1 agonist=n
COC(=O)C1CN(C#N)N(c2ccc(Cl)cc2)C12c1ccccc1-c1ccccc12 (stereo not given)	n	66.4	x	n	n	n	121.4	94.2
O=P1(Oc2ccccc2)OCCCS1 (stereo not given)	n	n	n	n	x	x	x	x
Cc1cc([N+](=O)[O-])c2ccccc2[n+]1[O-]	n	78.9	n	n	x	x	113.7	112.0
NC(=O)c1cn(C2OC(CO)C(O)C2O)c2ncnc(N)c12 (stereo not given)	n	72	n	n	n	n	79	42
Cc1nn(Cc2ccccc2)c(Cl)c1C(=O)Nc1ccc(OC(F)(F)F)cc1	n	n	n	n	n	n	x	x
CSCCC(N=Cc1c(O)n(-c2ccc(Cl)cc2)c(=O)[nH]c1=O)C(=O)OC(C)(C)C (stereo not given)	n	n	x	n	n	n	x	x
CCN(CC)C(=O)c1ccc(NC(=O)COc2ccccc2F)cc1	n	n	n	n	n	n	x	x
C[C@H]1CCC[C@@H](O)CCC/C=C/c2cc(O)cc(O)c2C(=O)O1	n	n	x	n	n	n	x	x
Cc1c(C(=O)Nc2ccccc2)cc(-c2ccccc2)n1CCCN1CCOCC1	n	34.4	n	n	x	x	n	n
